# According to paper PMC7862700, “An all-to-all approach to the identification of sequence-specific readers for epigenetic DNA modifications on cytosine”:
# Experiments:
# Assay in all cases: DAPPL (digital affinity profiling via proximity ligation, sequencing); 10 mM Tris-HCl pH 7.5, 50 mM NaCl, 1 mM DTT, 4% glycerol, room temperature, 30 min; GST-TFs on glutathione beads, 16-mer random dsDNA library, 0.1% formaldehyde crosslink after washing; high values mean tight binding
# [1] = biological target: T1, FLI1 (Homo sapiens, UniProt Q01543 1-452); details: protein: recombinant; tags: N-terminal GST; dsDNA, one strand shown
# T1 sequence: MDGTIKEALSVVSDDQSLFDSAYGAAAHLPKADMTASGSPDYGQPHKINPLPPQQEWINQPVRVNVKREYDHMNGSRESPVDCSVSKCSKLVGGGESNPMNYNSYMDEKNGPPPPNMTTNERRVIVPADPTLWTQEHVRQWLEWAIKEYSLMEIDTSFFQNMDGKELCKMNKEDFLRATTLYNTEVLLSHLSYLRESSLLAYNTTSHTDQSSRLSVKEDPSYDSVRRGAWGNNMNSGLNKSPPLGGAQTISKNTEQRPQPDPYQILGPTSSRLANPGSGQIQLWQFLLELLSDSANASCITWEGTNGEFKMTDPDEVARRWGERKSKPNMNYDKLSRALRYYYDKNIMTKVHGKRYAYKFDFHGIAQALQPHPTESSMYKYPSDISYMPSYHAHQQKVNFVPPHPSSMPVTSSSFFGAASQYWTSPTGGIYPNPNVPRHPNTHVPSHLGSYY
# How it was run: (§1)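 GST fusions of human transcription factors were expressed in yeast and captured with glutathione beads. Once given DNA barcodes and pooled alongside a tag-only sample, they were incubated for 30 min at room temperature with 200 nmole of a random double-stranded 16-mer DNA library in Tris/NaCl/DTT/glycerol buffer, then washed, crosslinked (0.1% formaldehyde), proximity-ligated, PCR-amplified and sequenced on an Illumina NextSeq500. The binding signal of each hexamer is its read frequency for a factor divided by its frequency for the tag-only sample.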
# [2] = biological target: T2, ELK1 (Homo sapiens, UniProt P19419 1-428); details: protein: recombinant; tags: N-terminal GST; dsDNA, one strand shown
# T2 sequence: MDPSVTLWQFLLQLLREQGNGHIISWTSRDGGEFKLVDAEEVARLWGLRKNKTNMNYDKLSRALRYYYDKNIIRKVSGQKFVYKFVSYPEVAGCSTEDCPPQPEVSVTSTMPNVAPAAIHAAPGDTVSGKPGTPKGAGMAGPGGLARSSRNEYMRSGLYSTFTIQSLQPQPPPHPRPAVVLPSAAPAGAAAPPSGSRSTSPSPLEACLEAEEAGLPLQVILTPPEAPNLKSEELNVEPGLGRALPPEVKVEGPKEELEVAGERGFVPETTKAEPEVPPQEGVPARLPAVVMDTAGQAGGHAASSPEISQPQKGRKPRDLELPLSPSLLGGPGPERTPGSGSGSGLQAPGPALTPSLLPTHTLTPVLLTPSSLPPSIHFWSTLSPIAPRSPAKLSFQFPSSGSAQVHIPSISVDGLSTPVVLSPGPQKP
# How it was run: as §1
# [3] = biological target: T3, GABPA (Homo sapiens, UniProt Q06546 1-454); details: protein: recombinant; tags: N-terminal GST; dsDNA, one strand shown
# T3 sequence: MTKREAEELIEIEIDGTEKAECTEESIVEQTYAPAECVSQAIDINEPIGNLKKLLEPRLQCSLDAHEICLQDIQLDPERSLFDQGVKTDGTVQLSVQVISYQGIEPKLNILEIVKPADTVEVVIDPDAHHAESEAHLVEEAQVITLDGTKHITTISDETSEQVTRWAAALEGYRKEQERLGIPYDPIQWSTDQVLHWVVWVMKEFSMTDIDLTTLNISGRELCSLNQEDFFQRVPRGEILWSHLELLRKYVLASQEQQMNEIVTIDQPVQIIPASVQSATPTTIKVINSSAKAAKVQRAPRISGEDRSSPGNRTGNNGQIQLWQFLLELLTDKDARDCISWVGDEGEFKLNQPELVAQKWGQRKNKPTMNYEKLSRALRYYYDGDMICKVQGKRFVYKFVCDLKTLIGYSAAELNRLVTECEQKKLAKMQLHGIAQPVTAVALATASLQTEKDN
# How it was run: as §1
# [4] = biological target: T4, ERG (Homo sapiens, UniProt P11308 1-479); details: protein: recombinant; tags: N-terminal GST; dsDNA, one strand shown
# T4 sequence: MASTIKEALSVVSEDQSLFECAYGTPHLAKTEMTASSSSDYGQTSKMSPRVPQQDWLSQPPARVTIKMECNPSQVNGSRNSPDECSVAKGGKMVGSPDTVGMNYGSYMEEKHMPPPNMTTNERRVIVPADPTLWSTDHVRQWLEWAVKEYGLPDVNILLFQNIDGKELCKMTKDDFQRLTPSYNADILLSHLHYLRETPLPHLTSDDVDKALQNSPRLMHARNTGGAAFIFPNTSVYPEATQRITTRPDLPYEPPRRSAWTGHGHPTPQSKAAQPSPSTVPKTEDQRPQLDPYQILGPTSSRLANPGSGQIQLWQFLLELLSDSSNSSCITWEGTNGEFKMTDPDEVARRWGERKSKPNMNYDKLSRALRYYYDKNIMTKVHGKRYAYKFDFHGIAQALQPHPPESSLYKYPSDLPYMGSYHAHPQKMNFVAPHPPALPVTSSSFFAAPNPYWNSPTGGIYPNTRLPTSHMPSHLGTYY
# How it was run: as §1
# [5] = biological target: ELF1 (Homo sapiens, UniProt P32519 1-619); details: protein: recombinant; tags: N-terminal GST; dsDNA, one strand shown
# How it was run: as §1
# [6] = biological target: T5, EHF (Homo sapiens, UniProt Q9NZC4 1-300); details: protein: recombinant; tags: N-terminal GST; dsDNA, one strand shown
# T5 sequence: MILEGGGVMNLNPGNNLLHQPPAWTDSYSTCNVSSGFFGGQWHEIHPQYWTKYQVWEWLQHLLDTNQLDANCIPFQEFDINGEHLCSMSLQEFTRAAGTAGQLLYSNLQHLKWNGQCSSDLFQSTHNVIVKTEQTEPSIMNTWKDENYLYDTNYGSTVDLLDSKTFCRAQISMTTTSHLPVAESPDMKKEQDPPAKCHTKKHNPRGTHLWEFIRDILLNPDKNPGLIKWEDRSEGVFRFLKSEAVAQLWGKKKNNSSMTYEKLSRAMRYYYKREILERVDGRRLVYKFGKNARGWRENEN
# How it was run: as §1
# [7] = biological target: SPI1 (Homo sapiens, UniProt P17947 1-270); details: protein: recombinant; tags: N-terminal GST; dsDNA, one strand shown
# How it was run: as §1
# [8] = biological target: SPIB (Homo sapiens, UniProt Q01892 1-262); details: protein: recombinant; tags: N-terminal GST; dsDNA, one strand shown
# How it was run: as §1
# [9] = biological target: T6, ELK3 (Homo sapiens, UniProt P41970 1-407); details: protein: recombinant; tags: N-terminal GST; dsDNA, one strand shown
# T6 sequence: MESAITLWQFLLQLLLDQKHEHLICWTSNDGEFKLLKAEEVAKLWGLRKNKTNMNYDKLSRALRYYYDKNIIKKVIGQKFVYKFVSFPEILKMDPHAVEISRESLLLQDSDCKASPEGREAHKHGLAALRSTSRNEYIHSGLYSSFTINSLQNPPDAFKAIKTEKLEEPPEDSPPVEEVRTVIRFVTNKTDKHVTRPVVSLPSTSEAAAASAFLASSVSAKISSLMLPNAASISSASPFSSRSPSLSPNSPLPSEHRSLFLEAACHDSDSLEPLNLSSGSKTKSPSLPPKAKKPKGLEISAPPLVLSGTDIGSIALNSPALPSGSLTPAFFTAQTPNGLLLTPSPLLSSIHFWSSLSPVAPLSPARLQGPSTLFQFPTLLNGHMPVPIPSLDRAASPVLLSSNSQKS
# How it was run: as §1
# [10] = biological target: T7, FEV (Homo sapiens, UniProt Q99581 1-238); details: protein: recombinant; tags: N-terminal GST; dsDNA, one strand shown
# T7 sequence: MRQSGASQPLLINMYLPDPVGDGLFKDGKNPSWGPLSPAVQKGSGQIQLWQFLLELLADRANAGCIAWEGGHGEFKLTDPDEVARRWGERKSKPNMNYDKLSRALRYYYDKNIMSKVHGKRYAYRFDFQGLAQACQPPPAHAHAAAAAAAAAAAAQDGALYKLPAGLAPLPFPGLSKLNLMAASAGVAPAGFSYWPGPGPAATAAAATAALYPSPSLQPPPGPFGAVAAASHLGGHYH
# How it was run: as §1
# [11] = biological target: ETV5 (Homo sapiens, UniProt P41161 1-510); details: protein: recombinant; tags: N-terminal GST; dsDNA, one strand shown
# How it was run: as §1
# [12] = biological target: HSF1 (Homo sapiens, UniProt Q00613 1-529); details: protein: recombinant; tags: N-terminal GST; chain copies: 3; dsDNA, one strand shown
# How it was run: as §1
# [13] = biological target: T8, SPIC (Homo sapiens, UniProt Q8N5J4 1-248); details: protein: recombinant; tags: N-terminal GST; dsDNA, one strand shown
# T8 sequence: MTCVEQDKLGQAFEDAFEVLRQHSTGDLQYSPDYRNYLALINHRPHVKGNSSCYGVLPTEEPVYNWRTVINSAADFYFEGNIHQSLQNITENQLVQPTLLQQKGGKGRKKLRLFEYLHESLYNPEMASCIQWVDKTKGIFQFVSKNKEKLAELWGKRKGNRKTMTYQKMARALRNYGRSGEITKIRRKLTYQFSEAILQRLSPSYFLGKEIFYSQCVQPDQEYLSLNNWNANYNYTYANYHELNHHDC
# How it was run: as §1
# [14] = biological target: ELF4 (Homo sapiens, UniProt Q99607 1-663); details: protein: recombinant; tags: N-terminal GST; dsDNA, one strand shown
# How it was run: as §1
# [15] = biological target: T9, ELK4 (Homo sapiens, UniProt P28324-2 1-405); details: protein: recombinant; tags: N-terminal GST; dsDNA, one strand shown
# T9 sequence: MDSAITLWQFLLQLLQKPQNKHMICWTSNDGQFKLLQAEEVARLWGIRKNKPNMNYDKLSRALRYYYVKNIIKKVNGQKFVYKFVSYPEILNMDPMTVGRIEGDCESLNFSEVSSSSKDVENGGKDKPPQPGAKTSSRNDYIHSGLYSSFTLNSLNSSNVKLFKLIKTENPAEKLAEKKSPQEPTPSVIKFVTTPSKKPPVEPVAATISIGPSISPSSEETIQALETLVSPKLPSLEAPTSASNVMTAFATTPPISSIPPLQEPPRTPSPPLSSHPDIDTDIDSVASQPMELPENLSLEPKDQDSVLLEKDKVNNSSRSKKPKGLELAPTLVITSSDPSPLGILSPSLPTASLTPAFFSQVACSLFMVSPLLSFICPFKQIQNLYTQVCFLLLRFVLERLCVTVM
# How it was run: as §1
# [16] = biological target: T10, ETV2 (Homo sapiens, UniProt O00321 1-342); details: protein: recombinant; tags: N-terminal GST; dsDNA, one strand shown
# T10 sequence: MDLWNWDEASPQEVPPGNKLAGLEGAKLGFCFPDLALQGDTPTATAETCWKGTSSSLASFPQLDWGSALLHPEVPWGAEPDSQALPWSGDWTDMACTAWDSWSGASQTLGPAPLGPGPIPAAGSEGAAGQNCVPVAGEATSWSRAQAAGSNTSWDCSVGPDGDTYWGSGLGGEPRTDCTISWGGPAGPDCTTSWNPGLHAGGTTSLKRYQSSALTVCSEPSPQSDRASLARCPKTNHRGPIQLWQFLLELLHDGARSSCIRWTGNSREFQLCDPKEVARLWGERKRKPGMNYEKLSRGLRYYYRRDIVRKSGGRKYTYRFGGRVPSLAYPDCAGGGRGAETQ
# How it was run: as §1
# [17] = biological target: T11, ELF3 (Homo sapiens, UniProt P78545 1-371); details: protein: recombinant; tags: N-terminal GST; dsDNA, one strand shown
# T11 sequence: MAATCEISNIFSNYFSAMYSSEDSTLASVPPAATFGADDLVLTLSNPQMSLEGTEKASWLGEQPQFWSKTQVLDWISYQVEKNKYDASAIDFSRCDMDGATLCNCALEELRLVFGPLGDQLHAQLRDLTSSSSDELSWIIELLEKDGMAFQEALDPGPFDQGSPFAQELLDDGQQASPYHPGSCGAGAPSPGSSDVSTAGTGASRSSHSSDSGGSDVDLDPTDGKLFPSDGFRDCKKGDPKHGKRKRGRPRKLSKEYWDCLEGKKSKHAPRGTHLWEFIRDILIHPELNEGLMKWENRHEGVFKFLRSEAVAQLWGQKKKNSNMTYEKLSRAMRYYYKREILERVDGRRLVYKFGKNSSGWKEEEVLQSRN
# How it was run: as §1
# [18] = biological target: CRX (Homo sapiens, UniProt O43186 1-299); details: protein: recombinant; tags: N-terminal GST; dsDNA, one strand shown
# How it was run: as §1
# [19] = biological target: ETV1 (Homo sapiens, UniProt P50549 1-477); details: protein: recombinant; tags: N-terminal GST; dsDNA, one strand shown
# How it was run: as §1
# ELF4, sequence (Q99607 whole entry): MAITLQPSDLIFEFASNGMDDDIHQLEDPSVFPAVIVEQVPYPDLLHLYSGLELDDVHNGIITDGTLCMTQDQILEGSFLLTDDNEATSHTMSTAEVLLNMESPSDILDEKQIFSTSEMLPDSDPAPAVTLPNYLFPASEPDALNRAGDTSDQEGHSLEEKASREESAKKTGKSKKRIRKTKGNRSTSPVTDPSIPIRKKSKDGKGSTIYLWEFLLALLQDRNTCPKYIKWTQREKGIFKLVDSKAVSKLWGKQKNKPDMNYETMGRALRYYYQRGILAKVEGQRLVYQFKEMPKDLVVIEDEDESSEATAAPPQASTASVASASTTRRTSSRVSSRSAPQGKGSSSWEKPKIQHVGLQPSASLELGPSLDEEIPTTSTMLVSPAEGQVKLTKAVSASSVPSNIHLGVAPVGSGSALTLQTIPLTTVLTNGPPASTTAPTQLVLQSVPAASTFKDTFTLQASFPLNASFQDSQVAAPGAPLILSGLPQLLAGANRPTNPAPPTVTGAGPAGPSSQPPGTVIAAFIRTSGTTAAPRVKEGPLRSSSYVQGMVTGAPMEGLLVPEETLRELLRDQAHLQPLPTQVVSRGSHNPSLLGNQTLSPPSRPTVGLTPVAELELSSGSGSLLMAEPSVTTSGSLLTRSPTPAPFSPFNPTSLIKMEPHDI
# ETV1, sequence (P50549 whole entry): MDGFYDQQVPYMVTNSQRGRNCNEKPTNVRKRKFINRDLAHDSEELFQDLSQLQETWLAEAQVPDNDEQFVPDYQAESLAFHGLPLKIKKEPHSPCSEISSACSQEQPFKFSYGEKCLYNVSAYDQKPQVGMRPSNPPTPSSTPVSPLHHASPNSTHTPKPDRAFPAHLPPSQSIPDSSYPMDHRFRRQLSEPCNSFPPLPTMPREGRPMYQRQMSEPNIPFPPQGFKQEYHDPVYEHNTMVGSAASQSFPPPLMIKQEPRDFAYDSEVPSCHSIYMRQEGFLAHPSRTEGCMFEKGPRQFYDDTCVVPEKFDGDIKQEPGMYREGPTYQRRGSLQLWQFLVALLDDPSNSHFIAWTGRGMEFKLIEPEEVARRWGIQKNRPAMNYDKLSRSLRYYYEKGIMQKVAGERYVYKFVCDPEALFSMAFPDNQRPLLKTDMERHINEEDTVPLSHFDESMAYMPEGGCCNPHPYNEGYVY
# ETV5, sequence (P41161 whole entry): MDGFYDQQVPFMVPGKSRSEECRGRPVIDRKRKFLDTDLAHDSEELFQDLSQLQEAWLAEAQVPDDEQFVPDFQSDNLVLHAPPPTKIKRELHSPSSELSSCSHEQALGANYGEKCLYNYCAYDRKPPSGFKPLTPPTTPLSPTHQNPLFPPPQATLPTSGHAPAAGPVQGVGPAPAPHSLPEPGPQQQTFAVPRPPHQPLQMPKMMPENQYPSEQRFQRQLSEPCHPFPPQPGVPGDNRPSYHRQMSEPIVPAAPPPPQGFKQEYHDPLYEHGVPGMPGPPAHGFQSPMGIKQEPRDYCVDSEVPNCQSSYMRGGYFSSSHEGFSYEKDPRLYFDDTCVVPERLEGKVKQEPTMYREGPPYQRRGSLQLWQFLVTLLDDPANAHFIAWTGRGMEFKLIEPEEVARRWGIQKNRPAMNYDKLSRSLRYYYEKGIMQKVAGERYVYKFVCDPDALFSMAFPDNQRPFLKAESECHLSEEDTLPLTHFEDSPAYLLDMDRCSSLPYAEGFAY
# CRX, sequence (O43186 whole entry): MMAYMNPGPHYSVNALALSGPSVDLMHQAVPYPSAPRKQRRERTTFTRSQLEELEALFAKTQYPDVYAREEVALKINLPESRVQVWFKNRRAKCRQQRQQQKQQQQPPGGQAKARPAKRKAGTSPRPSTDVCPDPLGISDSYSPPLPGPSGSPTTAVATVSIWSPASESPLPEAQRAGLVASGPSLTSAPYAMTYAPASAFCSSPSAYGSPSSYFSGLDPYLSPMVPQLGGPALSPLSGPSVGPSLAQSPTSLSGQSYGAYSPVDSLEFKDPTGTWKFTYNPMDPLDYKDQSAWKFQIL
# HSF1, sequence (Q00613 whole entry): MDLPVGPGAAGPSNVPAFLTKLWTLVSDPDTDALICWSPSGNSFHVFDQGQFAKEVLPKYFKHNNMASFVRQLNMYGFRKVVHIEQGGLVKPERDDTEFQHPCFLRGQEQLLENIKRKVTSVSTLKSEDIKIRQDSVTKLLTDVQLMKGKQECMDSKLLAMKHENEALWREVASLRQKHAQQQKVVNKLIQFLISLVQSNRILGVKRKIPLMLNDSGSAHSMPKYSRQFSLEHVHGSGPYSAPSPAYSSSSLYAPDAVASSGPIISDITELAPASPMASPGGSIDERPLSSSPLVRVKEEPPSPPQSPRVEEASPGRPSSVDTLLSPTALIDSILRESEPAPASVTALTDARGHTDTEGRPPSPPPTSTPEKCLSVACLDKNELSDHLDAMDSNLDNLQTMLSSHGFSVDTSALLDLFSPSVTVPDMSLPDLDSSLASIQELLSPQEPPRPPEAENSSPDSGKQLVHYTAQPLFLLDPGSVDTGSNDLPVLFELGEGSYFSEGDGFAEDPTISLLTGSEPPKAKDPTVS
# SPIB, sequence (Q01892 whole entry): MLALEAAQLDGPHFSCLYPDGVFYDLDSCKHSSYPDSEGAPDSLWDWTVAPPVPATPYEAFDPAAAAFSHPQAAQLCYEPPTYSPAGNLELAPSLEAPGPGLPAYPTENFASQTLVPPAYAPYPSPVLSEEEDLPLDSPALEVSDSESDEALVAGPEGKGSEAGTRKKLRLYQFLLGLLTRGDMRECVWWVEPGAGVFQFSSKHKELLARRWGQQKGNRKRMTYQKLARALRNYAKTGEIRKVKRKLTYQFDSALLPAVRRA
# ELF1, sequence (P32519 whole entry): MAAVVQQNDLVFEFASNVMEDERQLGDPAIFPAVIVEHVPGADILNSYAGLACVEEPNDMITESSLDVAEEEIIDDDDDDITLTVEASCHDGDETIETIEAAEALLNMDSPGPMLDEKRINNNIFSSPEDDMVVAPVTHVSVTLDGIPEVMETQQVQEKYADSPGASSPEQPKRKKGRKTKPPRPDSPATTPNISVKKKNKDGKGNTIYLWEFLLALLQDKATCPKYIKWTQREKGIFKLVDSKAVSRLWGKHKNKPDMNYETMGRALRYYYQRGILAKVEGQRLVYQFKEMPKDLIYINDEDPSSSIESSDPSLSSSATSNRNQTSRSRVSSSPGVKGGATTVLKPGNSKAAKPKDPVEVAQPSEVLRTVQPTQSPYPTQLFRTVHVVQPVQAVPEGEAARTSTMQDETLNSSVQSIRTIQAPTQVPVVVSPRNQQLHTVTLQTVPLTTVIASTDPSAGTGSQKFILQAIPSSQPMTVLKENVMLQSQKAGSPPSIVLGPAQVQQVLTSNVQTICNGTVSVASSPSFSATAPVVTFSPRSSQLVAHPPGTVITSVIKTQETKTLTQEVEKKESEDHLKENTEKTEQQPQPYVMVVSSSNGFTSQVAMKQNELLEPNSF
sequence,measurement,setting,value
TTCATC,binding signal,[1],"1.36 fold enrichment (6-mer frequency, TF over GST control)"
same,binding signal,[2],"1.28 fold enrichment (6-mer frequency, TF over GST control)"
same,binding signal,[3],"1.29 fold enrichment (6-mer frequency, TF over GST control)"
same,binding signal,[4],"1.22 fold enrichment (6-mer frequency, TF over GST control)"
same,binding signal,[5],"1.27 fold enrichment (6-mer frequency, TF over GST control)"
same,binding signal,[6],"1.14 fold enrichment (6-mer frequency, TF over GST control)"
same,binding signal,[7],"1.27 fold enrichment (6-mer frequency, TF over GST control)"
same,binding signal,[8],"1.28 fold enrichment (6-mer frequency, TF over GST control)"
same,binding signal,[9],"1.32 fold enrichment (6-mer frequency, TF over GST control)"
same,binding signal,[10],"1.21 fold enrichment (6-mer frequency, TF over GST control)"
same,binding signal,[11],"1.28 fold enrichment (6-mer frequency, TF over GST control)"
same,binding signal,[12],"1.29 fold enrichment (6-mer frequency, TF over GST control)"
same,binding signal,[13],"1.28 fold enrichment (6-mer frequency, TF over GST control)"
same,binding signal,[14],"1.27 fold enrichment (6-mer frequency, TF over GST control)"
same,binding signal,[15],"1.27 fold enrichment (6-mer frequency, TF over GST control)"
same,binding signal,[16],"1.25 fold enrichment (6-mer frequency, TF over GST control)"
same,binding signal,[17],"1.3 fold enrichment (6-mer frequency, TF over GST control)"
same,binding signal,[18],"1.28 fold enrichment (6-mer frequency, TF over GST control)"
same,binding signal,[19],"1.25 fold enrichment (6-mer frequency, TF over GST control)"
